From PubChem BioAssay
A number with no mark means an inactive call. How the calls were made is not given here.

Target: Pantothenate synthetase (Mycobacterium tuberculosis (strain ATCC 25618 / H37Rv)) (UniProt P9WIL5)
Test: Recombinant Mtb pantothenate synthetase (PanC) inhibitors, coupled enzyme, confirmatory (AID 375);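 further: 0% = full reaction with vehicle and 100% = no enzyme background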
Conditions: coupled enzyme assay; at 10 µM, stronger effect = higher value

Chain of Pantothenate synthetase (Mycobacterium tuberculosis (strain ATCC 25618 / H37Rv)) (P9WIL5 whole entry, looked up): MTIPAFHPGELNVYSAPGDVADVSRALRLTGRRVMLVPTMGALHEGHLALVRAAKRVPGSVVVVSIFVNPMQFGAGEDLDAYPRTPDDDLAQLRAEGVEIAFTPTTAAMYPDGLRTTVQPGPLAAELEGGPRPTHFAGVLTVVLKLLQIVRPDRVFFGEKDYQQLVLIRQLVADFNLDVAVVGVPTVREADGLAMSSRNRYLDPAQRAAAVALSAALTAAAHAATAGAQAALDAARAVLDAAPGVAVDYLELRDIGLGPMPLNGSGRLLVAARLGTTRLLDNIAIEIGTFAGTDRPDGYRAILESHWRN

| Compound | inhibition [%] |
| --- | --- |
| Cc1cc(C)n(-c2nc(C)nc3sc4c(c23)CCC(C)C4)n1 (stereo not given) | 0 |
| C=CCSc1nc2sc(C)c(C)c2c(=O)[nH]1 | 10 |
| CC1(C)CC(=O)CC(C)(C)N1OC(=O)c1ccccn1 | 0 |
| Oc1cccc2ccc(Nc3ccccn3)nc12 | 8 |
| Cc1ccccc1NC(=O)CN1CCC(NC(=O)Nc2ccccc2)CC1 | 4 |
| Cc1cccc(CC(=O)Nc2c3c(nn2-c2cccc(Cl)c2)CS(=O)C3)c1 (stereo not given) | 2 |
| Cc1nc2c3cnn(-c4ccccc4)c3ncn2n1 | 7 |
| N#Cc1c(NC(NC(=O)c2ccco2)C(=O)c2ccccc2)sc2c1CCCC2 (stereo not given) | 2 |
| Brc1ccccc1-c1nc(-c2ccccc2)no1 | 0 |
| CCOC(=O)c1cc2c(=O)n3cccc(C)c3nc2n(CCc2ccccc2)c1=N | 0 |
| O=C(O)C1CSC2c3ccccc3C(=O)N12 (stereo not given) | 0 |
| O=C1c2ccccc2C(Nc2ccc3c(c2)OCCO3)N1Cc1ccco1 (stereo not given) | 0 |
| N#C/C(=C\c1ccc(O)c(O)c1)C(=O)NCCCc1ccccc1 | 0 |
| CN(CCCC(=O)Nc1ccncc1)S(=O)(=O)c1ccc(Cl)cc1 | 3 |
| COC(=O)c1c(N)n(-c2cc(OC)cc(OC)c2)c2nc3ccccc3nc12 | 1 |
| O=C(NCCSCc1ccco1)Nc1cccc(Cl)c1 | 3 |
| O=C(Cn1cc2c(n1)CCCC2)NCCc1ccccc1 | 0 |
| c1cnc(NCCNc2ncccn2)nc1 | 0 |
| O=C(CSc1nnc(-c2cnccn2)n1Cc1ccco1)c1ccc(Cl)cc1 | 0 |
| Cc1ccnc(NS(=O)(=O)c2ccc(N=CC3=C(O)CC(C)(C)CC3=O)cc2)n1 | 11 |

| Compound | inhibition [%] |
| --- | --- |
| Cc1ccc(CNC(=O)C2CCCN(S(=O)(=O)c3cccnc3)C2)cc1 (stereo not given) | 0 |
| Nc1nc2n(n1)C(c1c(F)cccc1Cl)CC(c1ccc(F)cc1)N2 (stereo not given) | 1 |
| N#Cc1c(NC(=O)CSc2nc(N)cc(=O)[nH]2)sc2c1CCCCCC2 | 0 |
| O=C(COc1ccc(Cl)cc1)Nc1ncccn1 | 9 |
| Cc1noc(C)c1CSc1ccccc1C(=O)N1CCN(c2ccccc2)CC1 | 0 |
| Cc1ccc(-c2oc3ccccc3c(=O)c2O)cc1 | 0 |
| CC(=O)C1=C(O)C(=O)N(Cc2ccco2)C1c1ccc(F)cc1 (stereo not given) | 10 |
| CSc1ccccc1N=CC1=C(O)CC(C)(C)CC1=O | 0 |
| Cc1ccc2c(c1)CCCN2C(=O)c1ccc2c(c1)OCO2 | 0 |
| O=C(NCCCNC1CCCCC1)c1ccc(/C=N/O)nc1 | 0 |
| COc1ccccc1OCC(=O)N1CCN(c2ccccc2OC)CC1 | 0 |
| CC1Cc2ccccc2N1C(=O)C12CCC(C)(C(=O)C1)C2(C)C (stereo not given) | 3 |
| O=c1c2cc(N3CCOCC3)ccc2[nH]c(=S)n1CCCN1CCCCC1 | 1 |
| Cn1c(=O)c2c(nc(N3CCN(c4ccccc4)CC3)n2CCCc2ccccc2)n(C)c1=O | 0 |
| CN(C)/C=c1\sc2c(C#N)cc(C(=O)c3ccc(Br)cc3)n2c1=O | 5 |
| COc1ccc(-n2nc3cc(C)c(N)c(Br)c3n2)cc1 | 0 |
| CC(C)(C)NC(=O)C(Cc1ccccc1)NS(=O)(=O)c1cccc2nsnc12 (stereo not given) | 0 |
| O=C(CNCCC1=CCCCC1)Nc1ccccc1N1CCCCC1 | 0 |
| Cc1nc(-c2cccc(-c3noc(C)n3)c2)no1 | 0 |
| COc1ccc(OC)c(S(=O)(=O)Nc2ccc(C(N)=O)cc2)c1 | 0 |
